From PubChem BioAssay (NCATS) come the findings set out here.

Assay [1] in a line: P-glycoprotein substrates identified in KB-8-5-11 adenocarcinoma cell line, qHTS therapeutic library screen (AID 1346987). Note: potency is the fitted concentration of half-maximal effect; nearly all actives have a fitted effect of over 65% in size. A digest of the protocol: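 In this qHTS, P-gp-rich KB-8-5-11 cells received library compounds across a concentration range. Viability was quantified by luminescence after 72 h at 37 degree C.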
The nature of assay [2]: Primary qHTS for inhibitors of nuclear receptor binding SET domain protein 2 (NSD2) in an isogenic RCH-ACV NSD2 p.E1099K mutant (9B) (AID 1645876). Note: potency is the fitted concentration of half-maximal effect; nearly all actives have a fitted effect of over 70% in size. For orientation: qHTS replaces the single test concentration by a dilution series.
A short description of assay [3]: Primary qHTS for inhibitors of nuclear receptor binding SET domain protein 2 (NSD2) in an RCH-ACV wild type WT cells (2C) (AID 1645877). Note: potency is the fitted concentration of half-maximal effect; nearly all actives have a fitted effect of over 70% in size.
For assay [4], the target named is Glutathione peroxidase 1 (Homo sapiens) (UniProt P07203). Nature of the assay: Primary qHTS Assay for Inhibitors of Recombinant Selenoprotein Glutathione Peroxidase 1 (GPX1) (AID 1845191). Note: nearly all actives have a fitted effect of over 65% in size. A digest of the protocol:
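GPX1 10 nM, GR 100 nM, GSH 1 mM, NADPH 0.5 mM, CHP 0.5 mM (final). 30-min cpd preincubation, RT. Ex340/Em450 read t=0, t=15 min.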

Assay [5] addresses Phospholipid hydroperoxide glutathione peroxidase GPX4 (Homo sapiens) (UniProt P36969). Kind of assay: Primary qHTS Assay for Inhibitors of Recombinant Selenoprotein Glutathione Peroxidase 4 (GPX4) (AID 1845192). Note: series mostly up to about 50 µM; nearly all actives have a fitted effect of over 65% in size. As to conditions: outcome: dose series up to 50 µM unless noted. A digest of the protocol:
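qHTS, GR-coupled: GPX4 200 nM + cpd 30 min RT → GSH 1 mM, NADPH 0.5 mM, GR 100 nM → CHP 0.5 mM start; fluor 340/450 at t0 and t15 min; no-enzyme wells as control.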

Assay [6] in a line: qHTS drug screen for cell cycle checkpoint inhibitors in PARPi-resistant BRCA-mutant ovarian cancer cell lines. (AID 1963452; calls by dose curve). The settings on record: PEO1/OlaR viability, CellTiter-Glo luminescence, 96 h, stronger effect = lower value. A digest of the protocol:
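PEO1, PEO4 and PEO1/OlaR ovarian cancer cells, 600 per well, exposed 96 h at 37C to a dilution series. Viability read by CellTiter-Glo luminescence, normalized to DMSO and empty wells; activity summarized as Z-AUC.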

Inconclusive results are not listed. Activity calls are given as the source filed them. Unless noted, calls come from the whole dose curve; as a rule, active = well fitted curve in the direction sought with a large enough effect; inconclusive = small, poorly fitted or top-dose-only effect, or another doubt; inactive = no such curve, though single readings can be large; an effect the other way counts as inactive or inconclusive.

Sequence of Glutathione peroxidase 1 (Homo sapiens) (P07203 whole entry, looked up): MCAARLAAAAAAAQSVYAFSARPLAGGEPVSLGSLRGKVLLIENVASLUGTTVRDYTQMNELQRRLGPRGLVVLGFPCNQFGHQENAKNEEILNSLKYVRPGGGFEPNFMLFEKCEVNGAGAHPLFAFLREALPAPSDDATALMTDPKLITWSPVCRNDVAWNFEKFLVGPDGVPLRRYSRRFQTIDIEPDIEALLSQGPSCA
Sequence of Phospholipid hydroperoxide glutathione peroxidase GPX4 (Homo sapiens) (P36969 whole entry, looked up): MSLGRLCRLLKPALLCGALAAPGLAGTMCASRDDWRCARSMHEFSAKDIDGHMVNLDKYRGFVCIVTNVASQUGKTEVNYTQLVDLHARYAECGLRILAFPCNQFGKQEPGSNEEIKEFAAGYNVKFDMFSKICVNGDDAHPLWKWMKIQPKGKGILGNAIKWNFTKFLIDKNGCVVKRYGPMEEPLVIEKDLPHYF

Turning to `Nc1ncnc(Nc2ccc(OCc3ccccc3)c(Cl)c2)c1/C=N/OCCN1CCOCC1`, the Potency in assay [1] is 16.4 µM (active); in assay [2], 16.6 µM (active); in assay [3], 8.33 µM (active). For the same molecule, the Potency entry in assay [4] and in assay [5] was “inactive” in each case. Besides, the figures for the Z-AUC in assay [6], in assay [6] (measured here: PEO1 parental Z-AUC) and in assay [6] (measured here: PEO4 Z-AUC) were -0.0964 (inactive), 0.0883 and -0.311, respectively.
